# Results from PMC5489143, “One ligand, two regulators and three binding sites: How KDPG controls primary carbon metabolism in Pseudomonas”.
# Columns and labels:
# Settings in all cases: protein: recombinant; tags: C-terminal His (pET42b), not removed; chain copies: 2; label: captured on SA chip through 20-nt ReDCaT single-stranded 3' overhang of strand 2; dsDNA, one strand shown
# [1] = target: T1, RccR-His (Pseudomonas fluorescens SBW25, UniProt A0ACD4XSS6 1-288); experiment: SPR (ReDCaT); SPR ReDCaT, 10 mM HEPES pH 7.4, 300 mM NaCl, 3 mM EDTA, 0.05% Tween-20, 25 C; high values mean tight binding
# [2] = target: T1, RccR-His; experiment: SPR (ReDCaT); KDPG 0 uM; SPR ReDCaT, 10 mM HEPES pH 7.4, 300 mM NaCl, 3 mM EDTA, 0.05% Tween-20, 25 C; high values mean tight binding
# [3] = target: T1, RccR-His; experiment: SPR (ReDCaT); KDPG 1 uM; SPR ReDCaT, 10 mM HEPES pH 7.4, 300 mM NaCl, 3 mM EDTA, 0.05% Tween-20, 25 C; high values mean tight binding
# [4] = target: T1, RccR-His; experiment: SPR (ReDCaT); KDPG 10 uM; SPR ReDCaT, 10 mM HEPES pH 7.4, 300 mM NaCl, 3 mM EDTA, 0.05% Tween-20, 25 C; high values mean tight binding
# [5] = target: T1, RccR-His; experiment: SPR (ReDCaT); KDPG 100 uM; SPR ReDCaT, 10 mM HEPES pH 7.4, 300 mM NaCl, 3 mM EDTA, 0.05% Tween-20, 25 C; high values mean tight binding
sequence,measurement,setting,value
CGGTAGTAGTGCGCAACTTTCTACTACAAA,binding signal,[1],35.9 %Rmax
AATGTAGCCCCTTTTTTCAGCCCCTACATG,binding signal,[1],6.22 %Rmax
CTTGTGTAGTTTTACTACTCGTATATACAT,binding signal,[1],126 %Rmax
same,binding signal,[2],121 %Rmax
same,binding signal,[3],116 %Rmax
same,binding signal,[4],86.8 %Rmax
same,binding signal,[5],29.9 %Rmax
CATGTAGTATGCCCAACCGTGCACTACATA,binding signal,[1],55.1 %Rmax
CTTGTAGTATAACTACAAGCTTGCTACATC,binding signal,[1],158 %Rmax
same,binding signal,[2],161 %Rmax
same,binding signal,[3],152 %Rmax
same,binding signal,[4],125 %Rmax
same,binding signal,[5],105 %Rmax
ATGTAGGGTCCGCCGAAGACCACTACCT,binding signal,[1],3.18 %Rmax
CTTGTAGTTAATTTTTCGTCACCCGTCATA,binding signal,[1],8.34 %Rmax
TATGTAGTGAGCAAAAATAATCACTACATA,binding signal,[1],59.1 %Rmax
GATGTAGTGCTTGAAAAAAAGCACTACAAA,binding signal,[1],82.8 %Rmax
same,binding signal,[2],67.2 %Rmax
same,binding signal,[3],104 %Rmax
same,binding signal,[4],119 %Rmax
same,binding signal,[5],121 %Rmax
